# Experimental data published in the supplement of paper PMC6658780.
# Structures can show the parent of a compound that is named as a salt. ± gives the standard deviation of the averaged measurements.
# Legend:
# [1] = system: Klebsiella pneumoniae KPC-119; test: percent growth inhibition of drug alone vs DMSO control; higher = more growth inhibition; settings: antibiotic (0.125x MIC): none (0.1% DMSO)
# [2] = system: Klebsiella pneumoniae KPC-119; test: percent growth inhibition of drug + antibiotic vs DMSO control; higher = more growth inhibition
# [3] = system: Klebsiella pneumoniae NCTC-13439; test: percent growth inhibition of drug alone vs DMSO control; higher = more growth inhibition; settings: antibiotic (0.125x MIC): none (0.1% DMSO)
# [4] = system: Klebsiella pneumoniae NCTC-13439; test: percent growth inhibition of drug + antibiotic vs DMSO control; higher = more growth inhibition; settings: antibiotic (0.125x MIC): tigecycline; 7 µM
# [5] = antibiotic (0.125x MIC): colistin, 20 µM
# [6] = antibiotic (0.125x MIC): colistin, 7 µM
compound,measurement,setting,value
C=CCN1CC[C@]23c4c5ccc(O)c4O[C@H]2C(=O)CC[C@@]3(O)[C@H]1C5 [Naloxone hydrochloride],percent growth inhibition of drug alone,[1]; 7 µM,-0.923 ± 1.2%
same,percent growth inhibition of drug alone,[1]; 20 µM,0.247 ± 1.1%
same,percent growth inhibition,[2]; [5],-10.2 ± 2.5%
CCn1cc(C(=O)O)c(=O)c2cc3c(cc21)OCO3 [Oxolinic acid],percent growth inhibition of drug alone,[1]; 7 µM,6.34 ± 3%
same,percent growth inhibition of drug alone,[1]; 20 µM,16.3 ± 9.5%
same,percent growth inhibition,[2]; [6],37.9 ± 7.2%
same,percent growth inhibition,[2]; [5],100.2 ± 0.18%
C[C@]12CC[C@H](O)C[C@@H]1CC[C@@H]1[C@@H]2CC[C@]2(C)C(=O)CC[C@@H]12 [Epiandrosterone],percent growth inhibition of drug alone,[1]; 7 µM,0.561 ± 2%
same,percent growth inhibition of drug alone,[1]; 20 µM,-1.04 ± 0.09%
same,percent growth inhibition,[2]; [6],-6.74 ± 2.2%
O=C([O-])c1ccccc1-c1c2cc(Br)c(=O)cc-2oc2[c]([Hg+])c([O-])c(Br)cc12.[Na+].[Na+].[OH-] [Merbromin],percent growth inhibition of drug alone,[1]; 7 µM,1.39 ± 0.87%
same,percent growth inhibition of drug alone,[1]; 20 µM,7.86 ± 1.4%
same,percent growth inhibition of drug alone,[3]; 7 µM,-0.236 ± 1.4%
same,percent growth inhibition of drug alone,[3]; 20 µM,15.7 ± 0.91%
same,percent growth inhibition,"[2]; antibiotic (0.125x MIC): gentamicin, 7 µM",2.44 ± 4%
same,percent growth inhibition,"[2]; antibiotic (0.125x MIC): meropenem, 20 µM",99.619 ± 0.036%
same,percent growth inhibition,[4],-5.98 ± 14%
C[N+]1([O-])[C@@H]2C[C@@H](OC(=O)[C@H](CO)c3ccccc3)C[C@H]1[C@@H]1O[C@@H]12 (stereo partly drawn) [Scopolamin-N-oxide hydrobromide],percent growth inhibition of drug alone,[1]; 7 µM,-1.08 ± 2.3%
same,percent growth inhibition of drug alone,[1]; 20 µM,-2.41 ± 3.1%
same,percent growth inhibition,[2]; [5],7.85 ± 0.11%
C#CCN(C)[C@H](C)Cc1ccccc1 [Selegiline hydrochloride],percent growth inhibition of drug alone,[1]; 7 µM,-1.33 ± 2.5%
same,percent growth inhibition of drug alone,[1]; 20 µM,0.878 ± 0.49%
same,percent growth inhibition,[2]; [5],4.23 ± 6.9%
